Shown are actives, neighbours in structure and some others; about 8.7% of the full set was active somewhere.
G9a block: inhibitors of human histone lysine methyltransferase G9a. G9a H3K9 monomethylation, AlphaScreen, 2 h. Potency, µM (top dose mostly 102 µM), hits mostly inhibitors. 350,000 tested, 8.8% active. AID 504332; note: nearly all actives have a fitted effect of over 75% in size
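Chemiluminescent proximity detection of H3K9 monomethylation, read after 10 min bead incubation in the dark. Reaction: 20 nM G9a, 500 nM biotin-H3K9 peptide, 20 uM SAM cofactor, 2 h, room temperature, following 15 min enzyme-compound preincubation.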
BAZ2B block: inhibitors of human BAZ2B bromodomain. AlphaScreen BAZ2B-H3K14Ac peptide displacement. Potency, µM (titrated, usually from 114 µM), usual class: inhibitors. 360,000 tested, 4.4% active. AID 504333; note: nearly all actives have a fitted effect of over 60% in size
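Compounds, titrated to a top concentration of 110 uM, were incubated 30 min at room temperature with preformed BAZ2B/acetyl-K14 H3 peptide complex (50 nM each). Proximity signal was measured by AlphaScreen after 20 min with beads.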
JMJD2A Tudor inh: inhibitors of human JMJD2A Tudor domain | O75164 | AlphaScreen JMJD2A-Tudor / H3K4me3 peptide binding | 390,000 tested, 4.4% active | Potency, µM (doses to about 114 µM), usual class: inhibitors | AID 504339; note: nearly all actives have a fitted effect of over 50% in size
12-LOX inh: blocks human arachidonate 12S-lipoxygenase. P18054. purified 12hLO, xylenol orange hydroperoxide absorbance. Potency, µM (series often up to 108 µM), usual class: inhibitors. 580,000 tested, 1.1% active. AID 1671190
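Hydroperoxide product was detected by ferrous iron/xylenol orange as the 573 to 405 nm absorbance ratio. Arachidonic acid at 40 uM (final) was turned over for 30 min at room temperature by 150 nM human 12hLO, pH 7.0 Hepes buffer, after 15 min compound preincubation.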
Sfp PPTase inh: Sfp phosphopantetheinyl transferase inhibition. Potency, µM, usual class: inhibitors. Biochemical Sfp PPTase activity, qHTS. AID 1490. 310,000 tested, 3.5% active;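 note: the enzyme is Sfp with the accession as filed and its product quenches rhodamine fluorescence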
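Sfp 15 nM + cpd, 15 min RT; start w/ rhodamine-CoA 5 uM, BHQ-2-YbbR 12.5 uM (final); 50 mM Hepes pH 7.6, 10 mM MgCl2, 0.01% NP-40, 0.01% BSA; read 525/598 nm at 0 and 30 min.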
HP1b chromo inh: inhibitors of HP1-beta chromodomain binding to methylated histone tails. P83916. AlphaScreen HP1-beta / biotin-H3K9me3 peptide binding. Potency, µM (series often up to 114 µM), actives largely listed as inhibitors. 390,000 tested, 0.56% active. AID 540317; note: nearly all actives have a fitted effect of over 70% in size
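HP1-beta protein (50 nM final) preincubated 30 min at room temperature with biotinylated H3(1-18)K9me3 peptide (50 nM) in PBS pH 7.4, 0.01% Tween-20, then compound added for 30 min. AlphaScreen streptavidin donor/nickel chelate acceptor beads (10 ug/mL final), 30 min dark, luminescence read.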
A number is an active result; . = inactive; ? = inconclusive; / = not tested or not shown; [ ] = dose if it differs, or a comment. Calls come from the whole dose curve; as a rule, active = well fitted curve in the direction sought with a large enough effect; inconclusive = small, poorly fitted or top-dose-only effect, or another doubt; inactive = no such curve, though single readings can be large; an effect the other way counts as inactive or inconclusive.

SMILES	G9a block	BAZ2B block	JMJD2A Tudor inh	12-LOX inh	Sfp PPTase inh	HP1b chromo inh
COc1ccc(C(=O)OCc2ncc(-c3ccccc3)o2)c(OC)c1	/	/	/	.	/	/
O=C(NNC(=O)c1cccc(Cl)c1)NNC(=O)c1cccc(Cl)c1	/	/	.	.	/	.
CCCCc1ccc(-n2cc(CN3CCN(C(C)=O)CC(O)C3)cn2)cc1 (stereo not drawn)	/	/	/	.	/	/
Cc1ccc(S(=O)(=O)n2cccc2/C=C/[N+](=O)[O-])cc1	/	/	/	35µM	/	/
O=C1CCC(C(=O)OCc2c(Cl)cccc2Cl)N1 (stereo not drawn)	.	.	.	.	.	.
Nc1cc(C(=O)O)c(N)c2c1C(=O)c1ccccc1C2=O	?	14µM	?	/	?	14µM
Cc1ccc(CN2CCCCCCNC(=O)[C@@H]3CCC[C@@H]32)o1	/	/	/	.	/	/
O=C(CSc1nn(-c2ccccc2)c(=S)s1)NC(=O)NCc1ccco1	14µM	?	.	.	.	.
CN(C)Cc1c(O)c(Cl)cc2c3c(c(=O)oc12)CCCC3	.	.	.	.	.	.
NC(=O)CSc1oc(-c2ccco2)nc1S(=O)(=O)c1ccc(Br)cc1	28.2µM	?	.	?	.	.
C=CCN(C(=O)CSC1=NC(=O)CN1C(C)=O)c1nc(C)c(-c2ccccc2)s1	40µM	35µM	?	.	.	.
O=C(O)C(c1c[nH]c2ccccc12)N1CCN(C/C=C/c2ccccc2)CC1 (stereo not drawn)	/	/	/	.	/	/
Cc1ccc(CN(C(=O)CCCc2cccs2)C2CC2)cc1	/	/	/	8.91µM	/	/
COc1ccc(OC)c(-c2csc(NC(=O)COC(=O)c3ccc(NC(=O)CC#N)cc3)n2)c1	.[12.7 µM]	40µM	45µM	/	/	.
Cn1c(-c2ccc(F)cc2)cnc1SCC(=O)Nc1ccccc1N1CCOCC1	45µM	?	.	.	.	.
COc1ccc(C2OC34CCCCC3C(C#N)(C#N)C2(C#N)C(=N)O4)cc1 (stereo not drawn)	50µM	.	.	.	.	.
CCN1c2cc(C(=O)NCc3ccc(SC)cc3)ccc2C(=O)N2CCCCCC21 (stereo not drawn)	/	/	/	.	/	/
CCCn1c(Cc2ccccc2)n[nH]c1=S	?	.	7.1µM	.	.	.
CCN(CC)c1nc2ccccc2[nH]c1=O	32µM	.	.	.	.	.
Cn1nc(-c2ccccc2)c(CO)c1Oc1ccc(F)cc1	.	.	20µM	.	.	.
Cc1ccc(Cl)cc1NC(=O)CN1C(=O)CCc2ccccc21	.	.	.	.	/	.
COc1ccc(N2C(=O)NC(NS(=O)(=O)c3ccccc3)(C(F)(F)F)C2=O)cc1 (stereo not drawn)	.	.	.	.	.	.
COc1ccc(CNC(=O)C2CCCN2C(=O)NCc2ccccc2)cc1 (stereo not drawn)	.	.	.	.	.	.
Cc1ccc(NS(=O)(=O)c2cccc(C(=O)NN3CCOCC3)c2)cc1	/	.	/	.	.	/
COCC(=O)N[C@@H]1CN(Cc2ccc(Br)o2)C[C@H]1CO	/	/	/	.	/	/
SMILES	G9a block	BAZ2B block	JMJD2A Tudor inh	12-LOX inh	Sfp PPTase inh	HP1b chromo inh
COc1ccc(CNc2ncnc3cc(OC)c(OC)cc23)cc1OC	45µM	.	.	.	.	.
COc1ccc(C(=O)OCC(=O)Nc2ncc([N+](=O)[O-])s2)cc1OC	.[12.7 µM]	50.1µM	39.8µM	35.5µM	/	?
O=C(CSc1ccsc1[N+](=O)[O-])Nc1cccc(F)c1	50µM	35µM	45µM	?	.	?
Cc1nc(N2CCC(NC(=O)c3sccc3C)CC2)cc(C(F)(F)F)n1	/	/	/	.	/	/
CCCCn1c(=O)n(CC(=O)NCC(F)(F)F)c(=O)c2c1ncn2Cc1ccco1	/	/	/	.	/	/
CC(C)C(=O)N1CCC(C(=O)NCC2(c3ccc(F)cc3)CC2)CC1	/	/	/	.	/	/
CCOC(=O)N1CCN(C2=C(NS(=O)(=O)c3ccc(C)cc3)C(=O)c3ccccc3C2=O)CC1	22µM	8.9µM	22µM	?	79µM	20µM
Cn1ccc(C(=O)N2CCC(c3nnc4n3C(C(=O)NCCc3ccc(Cl)cc3)CC4)CC2)n1 (stereo not drawn)	/	/	/	.[6.33 µM]	/	/
O=C(O)c1ccc(Nc2ncc([N+](=O)[O-])cc2[N+](=O)[O-])cc1	45µM	?	.	?	.	.
Cc1n[nH]c(C)c1C(N)C(=O)NCCc1cccc(C(F)(F)F)c1 (stereo not drawn)	/	/	/	.	/	/
S=C(NCc1ccc(Cl)cc1)Nc1ccccc1	.	.	.	?	.	.
COc1cccc(NC(=O)Nc2ccncc2)c1	.	.	.	.	.	.
O=C(NC1CCCCC1)C1CN(C(=O)c2cccc(Br)c2)CC12CCOCC2 (stereo not drawn)	/	/	/	.	/	/
Clc1ccc(-c2csc(=Nc3cccnc3)n2CCCn2ccnc2)cc1Cl	11µM	11µM	40µM	.	.	?
Cn1c(Cc2ccc3c(c2)OCO3)nnc1SCC(=O)N1CCc2ccccc2C1	45µM	.	.	.	.	.
O=C(CCN1CCCCC1)c1ccc2c(c1)OCO2	7.9µM	.	.	?	?	.
COc1ccccc1S(=O)Cc1ccc(C(=O)NCc2ccccc2Cl)o1 (stereo not drawn)	3.55µM	.	35.5µM	.	?	.
O=C(O)c1ccc2ncccc2c1	/	/	/	.	/	/
CCC(CC)c1nnc(NC(=O)c2ccco2)s1	45µM	.	.	.	?	.
Cc1ccn2c(C(=O)CSc3ccc(Cl)cc3Cl)c(C)nc2c1	.	.	.[11.4 µM]	/	.	.
